Source: PubChem BioAssay (NCATS)
Results filed as inconclusive are left out. Activity calls are given as the source filed them. Calls follow the shape of the dose curve; as a rule, active = well fitted inhibition curve with a large enough effect; inconclusive = small, poorly fitted or top-dose-only effect; inactive = flat fitted curve, though single readings scatter. Where a SMILES comes first, the peptide text is derived from it. [ ]: non-standard residue; d: D form. pGlu = O=C1CC[C@@H](C(=O)O)N1

Tests used:
[1] = test system: NIH3T3; assay: Cytotoxic Profiling of Annotated Libraries Using Quantitative High-Throughput Screening (AID 1296008); details: Five cell lines viability, CellTiter-Glo ATP luminescence, 48-72 h; max response: stronger effect = lower value
Procedure, shortened: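 Compounds were pin-transferred onto cells and incubated 48 or 72 hr at 37 degree Celsius, 95% humidity. CellTiter-Glo was added, plates sat 10 min at room temperature, then ATP-coupled luminescence was imaged as the viability read-out.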

[2] = test system: MCC-26; assay: qHTS assay to identify novel small-molecules to repurpose for Merkel cell carcinoma treatment (AID 1296009); details: MCC and control cell lines, CellTiter-Glo viability, 72 h; series mostly up to 46 µM
Procedure, shortened: (§1)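 qHTS format: cells treated with library compounds in DMSO across 8 (NPC) or 11 (MIPE) concentrations. Readout after 72 hr at 37 degree celsius was CellTiter-Glo luminescence.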

[3] = test system: HACAT; assay: as above; details: MCC and control cell lines, CellTiter-Glo viability, 72 h; at 44.8 µM (top of the series) unless noted
Procedure, shortened: as §1

[4] = test system: MCC-13; assay: as above; details: MCC and control cell lines, CellTiter-Glo viability, 72 h; series mostly up to 46 µM
Procedure, shortened: as §1

[5] = test system: MKL-1; assay: as above; details: MCC and control cell lines, CellTiter-Glo viability, 72 h; series mostly up to 46 µM
Procedure, shortened: as §1

[6] = test system: MKL-2; assay: as above; details: MCC and control cell lines, CellTiter-Glo viability, 72 h; series mostly up to 46 µM
Procedure, shortened: as §1

[7] = test system: UISO; assay: as above; details: MCC and control cell lines, CellTiter-Glo viability, 72 h; series mostly up to 46 µM
Procedure, shortened: as §1

[8] = test system: WaGa; assay: as above; details: MCC and control cell lines, CellTiter-Glo viability, 72 h; series mostly up to 46 µM
Procedure, shortened: as §1

[9] = test system: NIH3T3; assay: as above; details: MCC and control cell lines, CellTiter-Glo viability, 72 h; at 44.8 µM (top of the series) unless noted
Procedure, shortened: as §1
% is scaled to controls: 0 for no effect and ±100 for the full control effect; potency is read from the fitted curve at half-maximal effect.
Also: nearly all actives have a fitted effect of over 60% in size.

N#C/C(=C1/SC[C@@H](c2ccc(Cl)cc2Cl)S1)n1ccnc1
inactive: max response [1] -5.57% | Potency [2]

Nc1ncnc2nc[nH]c12
inactive: outcome [3] | Potency [4] | Potency [2] | Potency [5] | Potency [6] | Potency [7] | Potency [8]

CCNC(=O)[C@@H]1CCCN1C(=O)[C@H](CCCN=C(N)N)NC(=O)[C@H](CC(C)C)NC(=O)CNC(=O)[C@H](Cc1ccc(O)cc1)NC(=O)[C@H](CO)NC(=O)[C@H](Cc1c[nH]c2ccccc12)NC(=O)[C@H](Cc1cnc[nH]1)NC(=O)[C@@H]1CCC(=O)N1 ([pGlu]HWSYGLRP-NHEt)
inactive: max response [1] -1.57% | Potency [4] | Potency [2] | Potency [5] | Potency [7] | Potency [8]

Nc1ccc2c(c1)CN1C(=O)c3ccccc3C1=N2
inactive: Potency [2] | Potency [6] | Potency [7]
active: Potency [1] 7.31 µM

Nc1cccc2c(N)cccc12
active: Potency [4] 38.6 µM | Potency [5] 6.11 µM | Potency [6] 1.93 µM | Potency [7] 10.9 µM | Potency [8] 19.3 µM
inactive: outcome [3] inactive [at 92 µM]

CN=C(N)NC(=O)Nc1c(C)cccc1C
inactive: outcome [3] | Potency [4] | Potency [2] | Potency [5] | Potency [6] | Potency [7] | Potency [8]

CCC1(c2cnc[nH]2)Cc2ccccc2C1
inactive: outcome [9]
